Six1-Eya2 blk: blocks human Six1 binding to Eya2. Q15475+O00167. AlphaScreen GST-Six1/His-Eya2 binding, biochemical; stronger effect = lower value. activity change, % (test concentration not listed). AID 651725. 360,000 compounds, 0.56% hits; in the data active = activity change below about -65%; inconclusive = mostly about -30% to -63%; also: % is scaled to controls: 0 for no effect and ±100 for the full control effect
Target sequence (O00167 whole entry, looked up): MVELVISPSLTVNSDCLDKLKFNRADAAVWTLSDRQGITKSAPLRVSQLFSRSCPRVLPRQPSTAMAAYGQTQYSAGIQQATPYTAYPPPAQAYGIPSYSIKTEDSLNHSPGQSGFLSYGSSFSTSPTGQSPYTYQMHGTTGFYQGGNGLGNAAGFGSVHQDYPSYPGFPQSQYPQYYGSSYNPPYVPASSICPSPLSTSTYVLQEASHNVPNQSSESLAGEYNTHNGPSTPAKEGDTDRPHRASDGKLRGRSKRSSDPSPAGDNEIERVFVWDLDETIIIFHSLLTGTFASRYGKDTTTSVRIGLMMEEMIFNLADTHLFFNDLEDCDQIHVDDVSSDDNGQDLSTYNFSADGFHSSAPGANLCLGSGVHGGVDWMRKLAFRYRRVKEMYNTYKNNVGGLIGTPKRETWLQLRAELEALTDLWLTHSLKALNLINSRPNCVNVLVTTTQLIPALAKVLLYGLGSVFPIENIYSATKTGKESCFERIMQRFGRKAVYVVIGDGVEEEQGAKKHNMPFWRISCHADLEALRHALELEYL
Target sequence (Q15475 whole entry, looked up): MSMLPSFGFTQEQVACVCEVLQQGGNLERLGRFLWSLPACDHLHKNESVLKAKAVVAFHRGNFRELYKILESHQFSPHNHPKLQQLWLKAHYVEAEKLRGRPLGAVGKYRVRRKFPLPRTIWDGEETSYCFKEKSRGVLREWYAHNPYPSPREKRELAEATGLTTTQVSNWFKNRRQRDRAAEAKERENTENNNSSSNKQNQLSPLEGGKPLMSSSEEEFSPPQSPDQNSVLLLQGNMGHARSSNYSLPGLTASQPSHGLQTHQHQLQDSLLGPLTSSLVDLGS
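Compounds are tested against tagged Six1 and Eya2 proteins bridged by glutathione donor and nickel acceptor beads; after a one-hour incubation at 37 °C without light, AlphaScreen emission is recorded.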
CtBP-E1A blk: CtBP/E1A binding inhibition; AlphaScreen GST-E1A/His-CtBP binding, 1536-well; stronger effect = lower value; activity change, % (test concentration not listed); 340,000 compounds, 0.49% hits; AID 651724; in the data active = activity change below about -65%; inconclusive = mostly about -30% to -63%; also: % is scaled to controls: 0 for no effect and ±100 for the full control effect
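In 5 uL wells, 23 nL compound meets equimolar GST-E1A and His-CtBP (5X stock 125 nM each) for 2 h, 37 °C. Beads (5X, 50 ug/mL) then 1 h, 37 °C, dark.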
BAZ2B inh: inhibitors of human BAZ2B bromodomain. Q9UIF8. AlphaScreen BAZ2B-H3K14Ac peptide displacement. Potency, µM (doses to about 114 µM), without a hit: at the top dose activity change, negative = inhibition, actives largely listed as inhibitors. 360,000 compounds, 4.4% hits; also: potency is read from the fitted curve at half-maximal effect; % is scaled to controls: 0 for no effect and ±100 for the full control effect; nearly all actives have a fitted effect of over 60% in size
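Protein-peptide AlphaScreen: BAZ2B 50 nM, b-H3K14Ac 50 nM, 1x PBS pH 7.4 + 0.01% Tween-20. Preincubation 30 min RT; cpd 30 min RT (top 110 uM); beads 20 min RT, light-protected.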
G9a block: G9a (human) methyltransferase inhibition | Q96KQ7 | G9a H3K9 monomethylation, AlphaScreen, 2 h | Potency, µM (top dose mostly 102 µM), for the others: at the highest dose activity, negative = inhibition, hits mostly inhibitors | 350,000 compounds, 8.8% hits | AID 504332; also: potency is read from the fitted curve at half-maximal effect; % is scaled to controls: 0 for no effect and ±100 for the full control effect; nearly all actives have a fitted effect of over 75% in size
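Quantitative HTS format: methyltransferase activity on a biotin-tagged H3K9 peptide is measured by AlphaScreen, using a rabbit anti-monomethyl-H3K9 antibody with streptavidin donor and anti-IgG acceptor beads. Final levels are 20 nM enzyme, 500 nM peptide, 20 uM SAM; 2 h RT.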
JMJD2A Tudor: inhibitors of human JMJD2A Tudor domain; O75164; AlphaScreen JMJD2A-Tudor / H3K4me3 peptide binding; Potency, µM (highest dose often 114 µM), for inactives: at the top dose activity change, negative = inhibition, most hits filed as inhibitors; 390,000 compounds, 4.4% hits; also: potency is read from the fitted curve at half-maximal effect; % is scaled to controls: 0 for no effect and ±100 for the full control effect; nearly all actives have a fitted effect of over 50% in size
HP1b binding inh: inhibitors of HP1-beta chromodomain binding to methylated histone tails. P83916. AlphaScreen HP1-beta / biotin-H3K9me3 peptide binding. Potency, µM (highest dose often 114 µM), inactives show top-dose activity change, negative = inhibition, most hits filed as inhibitors. 390,000 compounds, 0.56% hits. AID 540317; also: potency is read from the fitted curve at half-maximal effect; nearly all actives have a fitted effect of over 70% in size
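AlphaScreen: HP1-beta (50 nM) preformed 30 min with biotin-H3(1-18)K9me3 peptide (50 nM) in PBS pH 7.4, 0.01% Tween-20. Compound added for 30 min at RT, then streptavidin donor/nickel chelate acceptor beads (10 ug/mL) for 30 min.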
* = called active by the depositor; ? = inconclusive; / = no result shown; ! = a repeat was not active; [ ] = remark or other dose. In the library only some 10% were active in any assay of this set; here they are far more common. Unless noted, calls follow the shape of the dose curve; as a rule, active = well fitted inhibition curve with a large enough effect; inconclusive = small, poorly fitted or top-dose-only effect; inactive = no such curve, though single readings can be large or run the other way.

SMILES	Six1-Eya2 blk	CtBP-E1A blk	BAZ2B inh	G9a block	JMJD2A Tudor	HP1b binding inh
O=C(COC(=O)c1cc(=O)[nH]c(=O)[nH]1)Nc1ccccc1F	7	3	/	/	-2%	31%
COc1ccc(N2CCN(C3CCCN(S(=O)(=O)c4ccc(C)cc4C)C3)CC2)cc1 (stereo unspecified)	?	-66*	25µM*	35µM*	32µM*	?
Cc1cccc(NC(=O)c2cccc3c2-c2ccccc2C3=O)n1	4	-8	-25%	?	-12%	9%
O=[N+]([O-])c1ccc(CN2CCN(c3ccc([N+](=O)[O-])cc3)CC2)cc1	-17	-1	25µM*	13µM*	3.2µM*	50µM*
Cc1ccc(-n2nc(C(=O)N3CCN(c4ccccc4F)CC3)c(=O)n(C)c2=O)cc1	/	/	-15%	-22%[59 µM]	-14%	11%[57 µM]
O=C(COc1cccc(Cl)c1)Nc1ccc(N2CCOCC2)cc1	-8	-1	3%	79µM*	-29%	13%
COc1cccc(NC(=O)CN(C)C(=O)c2ccc(N3CCCCC3)c([N+](=O)[O-])c2)c1	-21	-11	?	20%[12.7 µM]	?	-16%
O=C(NCC(c1ccc(F)cc1)N1CCOCC1)c1ccc(Br)o1 (stereo unspecified)	-2	3	?	50µM*	-20%	20%
COc1cc(C(=O)NCc2nnc(SCC(=O)Nc3nc4ccccc4s3)o2)cc(OC)c1OC	-26	-14	46%	17%[59 µM]	-11%	34%
O=C(NCn1ccc(=O)[nH]c1=S)c1ccccc1	9	11	-4%	56µM*	-19%	-14%
C[C@@H](O)[C@@H]1NC(=O)c2cc([N+](=O)[O-])cc(I)c2NCC[C@@H](C(N)=O)NC(=O)CNC1=O	-2	-17	-4%	50µM*	-21%	25%
CN(Cc1ncc[nH]1)Cc1cn(-c2ccccc2)nc1-c1ccc2c(c1)OCO2	-3	-14	?	?	-29%	5%
Cc1ccc(C)c(NC(=O)CN(C)C(=O)C2CCCC2)c1	28	/	17%	?	-18%	30%
OC(CNC1CCCCC1)COCCOc1ccc(Br)cc1 (stereo unspecified)	2	-13	1%	-9%[59 µM]	-1%	24%
Cc1c(Cl)cccc1NC(=S)N=Nc1c(O)n(CN2CCOCC2)c2ccccc12	-24	-18	?	?	?	1%
CCN1CCN(C(c2ccc(OC)cc2)c2c(O)cc(C)n(Cc3ccco3)c2=O)CC1 (stereo unspecified)	/	/	-17%	?	79µM*	10%[57 µM]
CCN(CC)Cc1c(C(=O)N/N=C/c2cccc3ccccc23)nnn1-c1nonc1N	-5	-10	-18%	29%	-22%	10%
COc1ccccc1OCC(=O)N1CCCC(Nc2ccc(C)c(C)c2)C1 (stereo unspecified)	-5	0	?	/	?	-28%
OC(CCN1CCCCC1)(c1ccccc1)C1C[C@@H]2C=C[C@H]1C2 (stereo partly specified)	-3	2	-10%	-33%[59 µM]	-15%	51%
O=C(CN(Cc1ccccc1)C1=NCCS1)c1ccccc1	14	-1	10%	50µM*	-14%	28%
CNc1nc(-c2ccc3c(c2)CCN3C(=O)c2ccc(F)cc2)cs1	-8	/	?	32µM*	-27%	9%
CC1=CC(c2ccccc2)NC(=S)N1 (stereo unspecified)	0	8	5%	-4%[59 µM]	-32%	32%
O=C(CCCc1nc(-c2ccccc2Cl)no1)N1CCOCC1	-5	/	-37%	-42%	-1%	38%
Cc1nn2c(C)c(C(=O)N3CCN(c4ccccc4F)CC3)cnc2c1-c1ccc(F)cc1	/	/	-2%	4%[59 µM]	-1%	54%
CC(=O)NC(C)(c1ccccc1)c1nc(-c2ccc(F)c(Cl)c2)cs1 (stereo unspecified)	-8	6	/	/	/	/
SMILES	Six1-Eya2 blk	CtBP-E1A blk	BAZ2B inh	G9a block	JMJD2A Tudor	HP1b binding inh
S=c1[nH]nc(C2COc3ccccc3O2)o1 (stereo unspecified)	31	37	8%	32µM*	-22%	17%
N/C(=N\OC(=O)/C=C/c1ccccc1Cl)c1ccccn1	-18	?	79µM*	-7%[59 µM]	-7%	60%
Cc1ccc(NC2=C(N3CCOCC3)C(=O)c3ccccc3C2=O)cc1	-89*	-92*	14µM*	?	14µM*	13µM*
CCSc1nc2sc3c(c2c(=O)[nH]1)CCc1ccccc1-3	2	/	11%	50µM*	-6%	34%
Cc1ccc(NS(=O)(=O)c2cc3c(cc2F)NC(=O)CC3)cc1Cl	/	/	/	/	-24%	/
COC(=O)Nc1nc2ccc(-c3n[nH]c(=O)c4ccccc34)cc2[nH]1	-7	-2	?	50µM*	?	11%
COC(=O)c1ccc(-c2n[nH]c(=O)c3ccccc23)cc1	-3	-2	11%	8%[59 µM]	-13%	37%
CCN1CCCc2cc(CN(CCN3CCOCC3)C(=S)Nc3cc(F)cc(F)c3)ccc21	?	/	10µM*	16µM*	35µM*	?
Cc1ccccc1OC1(C)CCN(Cc2ccc(-c3ccccn3)cc2)C1 (stereo unspecified)	-5	2	/	/	/	/
COc1cccc(C(=O)NCCS(=O)(=O)NCc2cccnc2)c1	-4	-10	11%	50µM*	-8%	10%
CCN1CCN(CC2CC3C=CC2C3)CC1 (stereo unspecified)	6	-6	50µM*	?	1.3µM*	?
COc1ccc(-c2cc(-c3ccc(Cl)cc3)c(C#N)c(SCC(=O)O)n2)cc1	-2	2	?	?	79µM*	?
CC(CC(=O)Nc1nnc(CC(C)(C)C)s1)c1ccccc1 (stereo unspecified)	10	/	5%	40µM*	-12%	-7%
Cc1ccc(N2CC(C(=O)Nc3c4c(nn3C(C)(C)C)CS(=O)(=O)C4)CC2=O)cc1C (stereo unspecified)	2	1	-25%	/	-3%	14%
CCOC(=O)CC(c1ccc([N+](=O)[O-])cc1)n1c(C)ccc1C (stereo unspecified)	-13	-1	45µM*	?	-34%	?
Cc1ccc(NC(=S)Nc2cccc(-c3n[nH]c(=S)o3)c2)cc1	1	-14	?	50µM*	-28%	-19%
Cc1cc(C)c(NC(=S)NC(=O)c2ccccc2)cc1C	7	-9	/	/	/	/
COc1ccc(NS(=O)(=O)c2ccc(-n3cccn3)cc2)cc1OC	/	/	-1%	-3%[59 µM]	-2%	12%
Cc1ccc(C2=NN=C(NC(=O)CSc3nncn3C)SC2)cc1	?	0	-13%	22µM*	?	35µM*
O=C1c2cccc3cccc(c23)C(=O)N1CC1CCN(CC(O)COc2ccc3ccccc3c2)CC1 (stereo unspecified)	-26	-27	?	10µM*	13µM*	?
CCNc1nc(C#N)nc(NCC)n1	/	/	/	/	-22%[57.1 µM]	21%[57 µM]
